16 compounds from ChEMBL document CHEMBL1961873, “Compounds: GSK PKIS; Assays: Nanosyn kinase panel” (2012) can be followed below.

Experiment [1] relates to Epidermal growth factor receptor (Homo sapiens), P00533 [T790M]. Particulars: at 1 µM.
In experiment [2] the test system is Epidermal growth factor receptor (Homo sapiens), P00533 [L858R,T790M]. The note with it: at 0.1 µM.
Experiment [3] shares this test system. Particulars: at 1 µM.
Experiment [4] has as its target Ephrin type-A receptor 2 (Homo sapiens) (UniProt P29317). The note with it: at 0.1 µM.
Experiment [5] has the same target. Particulars: at 1 µM.
Experiment [6] deals with T1, Ephrin type-A receptor 3 (Homo sapiens) (UniProt P29320).
T1 sequence (whole entry): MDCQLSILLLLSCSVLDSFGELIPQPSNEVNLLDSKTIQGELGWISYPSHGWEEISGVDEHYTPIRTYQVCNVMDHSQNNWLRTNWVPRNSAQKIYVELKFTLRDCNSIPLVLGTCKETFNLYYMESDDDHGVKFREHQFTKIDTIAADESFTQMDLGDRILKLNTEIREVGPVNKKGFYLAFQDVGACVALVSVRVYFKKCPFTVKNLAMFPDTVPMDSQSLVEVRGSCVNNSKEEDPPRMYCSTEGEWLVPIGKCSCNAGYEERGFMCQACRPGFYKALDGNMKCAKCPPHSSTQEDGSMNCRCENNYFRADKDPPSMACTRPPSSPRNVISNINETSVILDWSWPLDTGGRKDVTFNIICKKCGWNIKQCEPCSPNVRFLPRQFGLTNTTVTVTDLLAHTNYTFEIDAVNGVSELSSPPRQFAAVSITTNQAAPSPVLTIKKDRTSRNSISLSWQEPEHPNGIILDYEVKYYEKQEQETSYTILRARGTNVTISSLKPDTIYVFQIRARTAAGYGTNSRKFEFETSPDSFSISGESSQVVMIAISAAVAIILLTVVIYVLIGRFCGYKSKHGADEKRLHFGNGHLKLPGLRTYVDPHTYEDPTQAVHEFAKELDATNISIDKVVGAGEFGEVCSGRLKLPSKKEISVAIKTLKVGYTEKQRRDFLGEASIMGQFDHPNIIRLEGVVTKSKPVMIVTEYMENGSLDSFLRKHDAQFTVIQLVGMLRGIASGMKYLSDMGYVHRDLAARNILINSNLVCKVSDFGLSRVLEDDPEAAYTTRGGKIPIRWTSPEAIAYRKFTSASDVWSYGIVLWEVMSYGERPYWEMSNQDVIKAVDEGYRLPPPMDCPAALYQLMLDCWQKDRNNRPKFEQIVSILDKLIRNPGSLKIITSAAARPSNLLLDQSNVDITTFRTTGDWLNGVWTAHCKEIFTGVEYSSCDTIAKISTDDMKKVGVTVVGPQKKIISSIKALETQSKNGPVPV
The note with it: at 0.1 µM.

The target of experiment [7] is T1, Ephrin type-A receptor 3 (Homo sapiens). Particulars: at 1 µM.
In experiment [8] the target is Ephrin type-A receptor 4 (Homo sapiens) (UniProt P54764). The note with it: at 0.1 µM.
The target is the same in experiment [9]. Particulars: at 1 µM.
The target in experiment [10] is T2, Ephrin type-B receptor 2 (Homo sapiens) (UniProt P29323).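 Note: reported as mean inhibition of EPHB2, from the GSK PKIS dataset.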
T2 sequence (whole entry): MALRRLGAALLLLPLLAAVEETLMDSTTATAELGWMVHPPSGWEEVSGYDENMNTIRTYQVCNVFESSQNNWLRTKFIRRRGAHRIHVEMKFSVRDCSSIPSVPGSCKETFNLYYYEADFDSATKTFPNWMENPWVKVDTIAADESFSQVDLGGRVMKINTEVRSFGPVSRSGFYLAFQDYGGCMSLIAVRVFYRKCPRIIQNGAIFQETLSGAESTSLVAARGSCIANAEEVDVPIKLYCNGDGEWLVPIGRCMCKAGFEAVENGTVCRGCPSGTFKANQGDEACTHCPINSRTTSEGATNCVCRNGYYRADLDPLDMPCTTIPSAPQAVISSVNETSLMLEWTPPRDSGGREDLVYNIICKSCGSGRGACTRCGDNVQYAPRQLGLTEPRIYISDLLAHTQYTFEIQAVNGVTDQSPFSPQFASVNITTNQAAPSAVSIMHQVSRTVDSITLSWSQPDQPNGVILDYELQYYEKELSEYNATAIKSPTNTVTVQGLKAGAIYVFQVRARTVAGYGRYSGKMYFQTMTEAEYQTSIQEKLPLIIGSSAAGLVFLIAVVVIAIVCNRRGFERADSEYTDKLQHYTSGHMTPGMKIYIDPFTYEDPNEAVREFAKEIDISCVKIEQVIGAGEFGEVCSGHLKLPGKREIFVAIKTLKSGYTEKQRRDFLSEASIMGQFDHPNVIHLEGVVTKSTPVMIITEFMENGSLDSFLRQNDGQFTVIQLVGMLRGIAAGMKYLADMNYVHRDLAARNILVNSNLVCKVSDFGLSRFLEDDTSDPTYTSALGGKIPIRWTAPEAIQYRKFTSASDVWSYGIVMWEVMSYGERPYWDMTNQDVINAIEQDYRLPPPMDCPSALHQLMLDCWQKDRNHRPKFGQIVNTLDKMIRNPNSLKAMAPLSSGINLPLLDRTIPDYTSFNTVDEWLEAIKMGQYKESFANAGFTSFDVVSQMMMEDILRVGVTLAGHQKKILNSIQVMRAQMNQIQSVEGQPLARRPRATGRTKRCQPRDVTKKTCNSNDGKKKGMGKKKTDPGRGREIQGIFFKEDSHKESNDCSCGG
Particulars: at 0.1 µM.

Sequence of Epidermal growth factor receptor (Homo sapiens), P00533 [T790M] (P00533 whole entry T790M): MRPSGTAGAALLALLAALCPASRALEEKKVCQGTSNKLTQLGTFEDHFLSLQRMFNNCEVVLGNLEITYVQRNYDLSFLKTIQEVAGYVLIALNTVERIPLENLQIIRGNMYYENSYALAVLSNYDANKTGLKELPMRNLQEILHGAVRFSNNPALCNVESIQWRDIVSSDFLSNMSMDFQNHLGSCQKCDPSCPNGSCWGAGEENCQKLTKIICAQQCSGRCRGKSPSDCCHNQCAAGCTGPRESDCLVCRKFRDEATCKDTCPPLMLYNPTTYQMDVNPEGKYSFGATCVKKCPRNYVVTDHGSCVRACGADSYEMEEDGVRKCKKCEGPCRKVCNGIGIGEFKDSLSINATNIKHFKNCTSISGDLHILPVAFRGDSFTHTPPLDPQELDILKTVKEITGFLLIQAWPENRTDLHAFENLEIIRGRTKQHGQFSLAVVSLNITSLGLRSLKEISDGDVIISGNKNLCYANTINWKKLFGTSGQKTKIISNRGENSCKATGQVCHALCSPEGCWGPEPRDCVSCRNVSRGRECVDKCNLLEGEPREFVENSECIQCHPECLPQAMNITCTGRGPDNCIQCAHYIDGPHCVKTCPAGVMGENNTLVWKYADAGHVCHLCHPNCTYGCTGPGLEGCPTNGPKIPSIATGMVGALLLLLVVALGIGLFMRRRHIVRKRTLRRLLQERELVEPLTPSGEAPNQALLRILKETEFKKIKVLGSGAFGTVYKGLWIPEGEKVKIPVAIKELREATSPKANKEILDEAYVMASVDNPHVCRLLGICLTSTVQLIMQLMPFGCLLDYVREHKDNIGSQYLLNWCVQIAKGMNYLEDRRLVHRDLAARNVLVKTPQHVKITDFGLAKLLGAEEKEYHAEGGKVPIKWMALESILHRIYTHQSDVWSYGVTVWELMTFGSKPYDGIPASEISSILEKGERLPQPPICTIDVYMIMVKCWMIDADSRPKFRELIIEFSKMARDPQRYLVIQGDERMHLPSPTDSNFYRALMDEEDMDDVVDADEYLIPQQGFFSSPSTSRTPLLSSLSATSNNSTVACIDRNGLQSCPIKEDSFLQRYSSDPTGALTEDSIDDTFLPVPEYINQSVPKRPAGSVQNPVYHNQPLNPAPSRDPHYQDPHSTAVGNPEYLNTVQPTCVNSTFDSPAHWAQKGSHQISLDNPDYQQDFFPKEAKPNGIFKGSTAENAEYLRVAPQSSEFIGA
Sequence of Ephrin type-A receptor 4 (Homo sapiens) (P54764 whole entry): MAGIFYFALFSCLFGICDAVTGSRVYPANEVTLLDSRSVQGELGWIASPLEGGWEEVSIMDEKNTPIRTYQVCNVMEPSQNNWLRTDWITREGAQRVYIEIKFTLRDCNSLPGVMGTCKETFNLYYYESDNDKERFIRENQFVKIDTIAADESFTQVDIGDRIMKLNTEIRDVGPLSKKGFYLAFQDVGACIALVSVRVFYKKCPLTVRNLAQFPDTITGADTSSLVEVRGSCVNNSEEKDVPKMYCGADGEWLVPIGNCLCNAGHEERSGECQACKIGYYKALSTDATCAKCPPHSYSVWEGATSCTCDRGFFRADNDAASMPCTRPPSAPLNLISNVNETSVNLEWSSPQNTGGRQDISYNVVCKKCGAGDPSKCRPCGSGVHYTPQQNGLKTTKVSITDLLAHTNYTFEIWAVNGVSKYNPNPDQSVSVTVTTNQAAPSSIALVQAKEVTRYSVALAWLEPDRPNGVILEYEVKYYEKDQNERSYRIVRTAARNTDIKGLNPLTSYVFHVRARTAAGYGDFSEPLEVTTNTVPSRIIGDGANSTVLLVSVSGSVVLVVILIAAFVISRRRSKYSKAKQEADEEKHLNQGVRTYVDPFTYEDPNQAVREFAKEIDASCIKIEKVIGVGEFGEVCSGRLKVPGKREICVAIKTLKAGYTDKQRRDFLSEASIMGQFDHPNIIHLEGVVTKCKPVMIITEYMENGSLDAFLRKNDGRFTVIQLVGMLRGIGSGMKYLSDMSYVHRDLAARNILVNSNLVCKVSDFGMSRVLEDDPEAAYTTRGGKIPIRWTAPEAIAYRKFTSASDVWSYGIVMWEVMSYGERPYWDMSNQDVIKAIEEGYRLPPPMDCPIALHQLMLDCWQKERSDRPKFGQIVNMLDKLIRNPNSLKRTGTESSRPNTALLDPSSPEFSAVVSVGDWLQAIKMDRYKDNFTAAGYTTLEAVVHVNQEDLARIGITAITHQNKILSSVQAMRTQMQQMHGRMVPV
Sequence of Epidermal growth factor receptor (Homo sapiens), P00533 [L858R,T790M] (P00533 whole entry T790M/L858R, looked up): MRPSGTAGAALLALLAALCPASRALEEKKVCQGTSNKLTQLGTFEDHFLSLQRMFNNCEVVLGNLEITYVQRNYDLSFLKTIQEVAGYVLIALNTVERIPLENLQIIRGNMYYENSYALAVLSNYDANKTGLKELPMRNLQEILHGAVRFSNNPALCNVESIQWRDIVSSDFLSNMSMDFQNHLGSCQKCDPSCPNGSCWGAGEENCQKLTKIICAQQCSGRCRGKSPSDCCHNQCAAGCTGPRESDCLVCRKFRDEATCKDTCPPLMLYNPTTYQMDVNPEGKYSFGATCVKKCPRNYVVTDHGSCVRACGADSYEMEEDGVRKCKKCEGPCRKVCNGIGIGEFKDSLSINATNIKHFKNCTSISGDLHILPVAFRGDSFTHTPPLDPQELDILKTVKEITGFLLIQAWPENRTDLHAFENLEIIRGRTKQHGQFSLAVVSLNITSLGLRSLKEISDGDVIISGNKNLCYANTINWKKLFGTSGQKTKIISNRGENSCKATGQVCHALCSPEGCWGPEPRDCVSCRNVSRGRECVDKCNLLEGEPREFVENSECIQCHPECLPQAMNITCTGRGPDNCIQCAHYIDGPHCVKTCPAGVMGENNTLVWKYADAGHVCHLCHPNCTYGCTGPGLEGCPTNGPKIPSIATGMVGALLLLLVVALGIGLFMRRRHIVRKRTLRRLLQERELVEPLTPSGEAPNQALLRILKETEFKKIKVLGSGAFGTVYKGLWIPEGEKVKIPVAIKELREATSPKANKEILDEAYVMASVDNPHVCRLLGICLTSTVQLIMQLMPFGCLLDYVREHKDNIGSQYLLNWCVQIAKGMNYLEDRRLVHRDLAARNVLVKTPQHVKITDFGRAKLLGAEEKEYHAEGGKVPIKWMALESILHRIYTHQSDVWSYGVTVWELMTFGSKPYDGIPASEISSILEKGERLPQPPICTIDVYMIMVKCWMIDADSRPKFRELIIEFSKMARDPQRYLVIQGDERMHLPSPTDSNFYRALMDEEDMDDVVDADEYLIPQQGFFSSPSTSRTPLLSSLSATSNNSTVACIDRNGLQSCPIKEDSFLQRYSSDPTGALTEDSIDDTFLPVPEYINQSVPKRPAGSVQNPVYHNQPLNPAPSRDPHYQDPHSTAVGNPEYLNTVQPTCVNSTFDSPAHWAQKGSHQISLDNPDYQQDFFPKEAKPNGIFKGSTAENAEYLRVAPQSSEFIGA
Sequence of Ephrin type-A receptor 2 (Homo sapiens) (P29317 whole entry): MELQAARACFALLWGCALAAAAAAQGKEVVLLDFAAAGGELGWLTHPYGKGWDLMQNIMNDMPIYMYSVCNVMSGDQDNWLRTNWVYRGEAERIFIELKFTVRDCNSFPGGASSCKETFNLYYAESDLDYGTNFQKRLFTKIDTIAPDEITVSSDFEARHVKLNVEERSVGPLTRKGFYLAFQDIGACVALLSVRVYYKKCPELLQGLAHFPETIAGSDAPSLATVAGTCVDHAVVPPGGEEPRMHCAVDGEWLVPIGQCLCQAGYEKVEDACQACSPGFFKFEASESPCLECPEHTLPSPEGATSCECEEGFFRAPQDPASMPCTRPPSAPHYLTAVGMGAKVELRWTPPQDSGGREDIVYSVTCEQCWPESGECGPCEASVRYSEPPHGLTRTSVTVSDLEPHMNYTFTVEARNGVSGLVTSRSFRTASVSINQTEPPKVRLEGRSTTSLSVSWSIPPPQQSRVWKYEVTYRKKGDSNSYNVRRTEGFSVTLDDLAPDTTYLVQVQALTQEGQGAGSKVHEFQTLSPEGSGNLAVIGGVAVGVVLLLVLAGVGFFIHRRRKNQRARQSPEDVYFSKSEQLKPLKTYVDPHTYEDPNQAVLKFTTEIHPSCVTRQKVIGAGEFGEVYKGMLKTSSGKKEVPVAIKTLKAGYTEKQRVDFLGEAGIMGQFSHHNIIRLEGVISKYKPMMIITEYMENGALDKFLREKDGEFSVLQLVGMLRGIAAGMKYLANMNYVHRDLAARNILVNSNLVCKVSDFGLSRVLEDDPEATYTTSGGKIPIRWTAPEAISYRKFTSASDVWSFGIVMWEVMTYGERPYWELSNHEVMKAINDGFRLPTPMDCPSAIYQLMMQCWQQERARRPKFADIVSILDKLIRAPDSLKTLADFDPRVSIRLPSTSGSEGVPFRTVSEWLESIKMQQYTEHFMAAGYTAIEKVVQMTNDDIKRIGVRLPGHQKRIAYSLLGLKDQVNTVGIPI

In general, inhibition refers to the change of the read-out against control, counted positive when it falls. For `O=C(Nc1n[nH]c2nc(-c3ccco3)c(Br)cc12)C1CC1`, the inhibition in experiment [1] was -0.71%; in experiment [2] it was 5.44%; in [3], 0.25%; in experiment [4], 1.53%; in experiment [5] it was 1.29%; in experiment [6] it was 6.55%. Also, the inhibition in experiment [7] came out at 4.24%; in experiment [8], 7.41%; in [9], 2.95%; in [10], 7.31%.
For the compound `COC(=O)Nc1nc2cc(Oc3cccc(NC(=O)Nc4cc(C(F)(F)F)ccc4F)c3)ccc2[nH]1`, the inhibition is -1.93% in [1]; -3.25% in experiment [2]; 3.44% in experiment [3]; -2.35% in [4]; 3.83% in experiment [5]; 0.48% in experiment [6]. Moreover, the inhibition in experiment [7] was 2.56%; in experiment [8], 1.63%; in experiment [9] it was 14.2%; in [10] it was -0.54%.
Regarding `CC1=C(C(=O)Nc2ccc3[nH]ncc3c2)C(c2ccc(F)cc2)NC(=O)N1` (stereo not given), the inhibition is 0.87% in experiment [1]; -2.35% in experiment [2]; -1.39% in experiment [3]; -2.91% in [4]; -2.18% in experiment [5]; 2.51% in experiment [6]. The inhibition in [7] came out at 2.14%; in experiment [8], 4.19%; in experiment [9], 4.52%; in experiment [10] it was 2.76%.
Regarding `Nc1nc(-c2ccc3c(c2)C(=Cc2cc(Br)c(O)c(Br)c2)C(=O)N3)cs1`, the inhibition is -1.57% in [1]; -0.73% in [2]; 3.93% in experiment [3]; -4.92% in [4]; -4.26% in experiment [5]; -6.05% in experiment [6]. The inhibition in experiment [7] is -2.41%; in experiment [8], -6.57%; in experiment [9], -2.56%; in experiment [10], -3.26%.
Turning to `COc1ccc(-c2coc3ncnc(N)c23)cc1`, the inhibition in experiment [1] is -0.41%; in experiment [2] it was 3.68%; in experiment [3], 1.07%; in experiment [4] it was 1.21%; in experiment [5], 1.62%; in [6], 2.58%. Also, the inhibition in experiment [7] came out at 3.4%; in experiment [8], 7.51%; in experiment [9], 3.15%; in experiment [10], 4.53%.
`NC(=O)c1ccc(-c2nc(-c3ccccn3)c(-c3ccc4c(c3)OCO4)[nH]2)cc1`: the inhibition in [1] was 1.62%; in [2] it was 3.52%; in [3], -0.97%; in [4] it was -0.18%; in experiment [5] it was -0.13%; in experiment [6], 3.83%. The inhibition in [7] amounted to 1.89%; in [8] it was 7.63%; in experiment [9] it was 7.96%; in [10], 6.11%.
Turning to `O=C1NC(=O)C(N2CCc3ccccc32)=C1c1ccc(Cl)cc1`, the inhibition in experiment [1] was -0.47%; in [2], 1.35%; in experiment [3], 2.67%; in [4], 1.33%; in experiment [5], 1.75%; in [6], 3.76%. Further, the inhibition in [7] was 3.61%; in [8], 8.28%; in [9], 3.43%; in experiment [10] it was 5.72%.
In the case of `CCc1cccc(NC(=O)Nc2ccc(Oc3ccc4nc(NC(=O)OC)[nH]c4c3)cc2)c1`, the inhibition in [1] turned out to be 1.6%; in experiment [2], 3.59%; in [3] it was 4.31%; in experiment [4], 49.4%; in experiment [5] it was 65.7%; in experiment [6], 13.9%. In addition, the inhibition in [7] was 10.1%; in experiment [8], 52.3%; in experiment [9] it was 72.3%; in experiment [10], 44.5%.
Turning to `O=C1NC(=O)C(c2cccc(Cl)c2)=C1Nc1ccc(O)c(Cl)c1`, the inhibition was -0.85% in experiment [1]; 0.92% in experiment [2]; 0.61% in experiment [3]; 0.74% in [4]; 1.32% in [5]; 0.53% in experiment [6]. Further, the inhibition in experiment [7] was -2.04%; in experiment [8], 1.17%; in experiment [9], -8.81%; in experiment [10], -3.19%.
Consider `CCN1CCC(CC(=O)Nc2n[nH]c3nc(-c4cccs4)c(Br)cc23)CC1`, for which the inhibition was -1.12% in experiment [1]; 0.09% in experiment [2]; -0.41% in experiment [3]; -3.7% in experiment [4]; -1.54% in experiment [5]; -7.71% in [6]. Moreover, the inhibition in [7] is -2.29%; in experiment [8] it was -7.32%; in experiment [9] it was -3.58%; in experiment [10], -2.13%.
`CCn1c(-c2nonc2N)nc2c(N3CCCC3)nccc21`: the inhibition in [1] was -1.06%; in experiment [2] it was 0.11%; in [3], 0.62%; in experiment [4] it was -5.01%; in experiment [5], -4.35%; in experiment [6], -5.79%. Moreover, the inhibition in experiment [7] was -2.29%; in experiment [8], -6.53%; in experiment [9] it was -8.11%; in experiment [10] it was -2.18%.
For `COc1ccc(-c2nn3ncccc3c2-c2ccnc(Nc3ccc(Cl)c(C(F)(F)F)c3)n2)cc1`, the inhibition in [1] is 3.31%; in experiment [2], 0.9%; in [3], 4.78%; in [4], 0.97%; in experiment [5] it was 0.97%; in experiment [6], 3.2%. The inhibition was 3.4% in experiment [7], 6.57% in experiment [8], 10.2% in experiment [9] and 3.9% in experiment [10].
Consider `CC(C)=Cc1cccc2c1/C(=N/Nc1ccc(S(N)(=O)=O)cc1)C(=O)N2`, for which the inhibition was 1.05% in experiment [1]; 2.29% in [2]; 2.58% in experiment [3]; 0.83% in experiment [4]; 3.1% in experiment [5]; 2.78% in [6]. Moreover, the inhibition in experiment [7] is 3.12%; in [8] it was 4.39%; in experiment [9] it was 11%; in [10], 1.72%.
In the case of `COc1cc2ncn(-c3cc(OCc4ccccc4C(F)(F)F)c(C(N)=O)s3)c2cc1OC`, the inhibition in experiment [1] is 1.9%; in [2], 3.32%; in experiment [3], 4.7%; in experiment [4] it was -0.41%; in [5], 3.23%; in [6], -0.35%. Besides, the inhibition in experiment [7] was found to be 7.13%; in experiment [8] it was 11.3%; in experiment [9] it was 23.3%; in experiment [10] it was 14.9%.
Turning to `COc1cc2c(cc1Nc1nc(N3CCc4ccccc43)c3cc[nH]c3n1)N(C(=O)CN(C)C)CC2`, the inhibition turned out to be 2.36% in experiment [1]; 3.77% in [2]; 9.23% in experiment [3]; 2.22% in [4]; 2.11% in [5]; 2.13% in experiment [6]. Also, the inhibition in experiment [7] was determined as 0.93%; in experiment [8] it was 3.39%; in [9], 6.36%; in [10], 2.81%.
As for `Cc1cccc(-c2n[nH]cc2-c2ccc3ncccc3n2)n1`, the inhibition was -0.3% in experiment [1]; -1.54% in [2]; -0.13% in experiment [3]; -2.12% in experiment [4]; -2.51% in experiment [5]; 0.6% in [6]. Also, the inhibition in experiment [7] worked out at 3.6%; in [8] it was 3.45%; in experiment [9] it was 4.46%; in experiment [10], 1.55%.
